Hits are enriched below; roughly 1.2% of the tested compounds scored in any of these assays.
CR mimetic SO: reduction of superoxide in aged yeast, primary screen, HTS; S. cerevisiae aged cells, superoxide DHE fluorescence; stronger effect = lower value; 330,000 tested, 0.18% active; AID 2690, 2010; superoxide response (% of plate mean), % at 10 µM;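 active = superoxide response under a set limit, about three screen SD below normal, cut at about 65% in these data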;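 note: yeast aged for seven days with compound at 30 °C before DHE staining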
ABCB6 inh 2: ABCB6 transporter inhibitors, primary screen, K562-ABCB6 cells, flow cytometry, MLPCN library; ATP-binding cassette sub-family B member 6 (Homo sapiens), Q9NP58; K562-ABCB6 porphyrin accumulation, 1 h; stronger effect = lower value; fluorescence ratio to DMSO, % at 10 µM; 360,000 tested, 0.19% active;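 active = fluorescence ratio to DMSO below 75%, the collection mean minus 3 SD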;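 note: signal is porphyrin accumulated inside mitochondria; lower ratio means ABCB6 inhibition with less porphyrin fluorescence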
SKN-1 block: suppressors of acrylamide-induced Pgst-4::GFP reporter in worms, primary screen, SKN-1 inhibitor project, whole organism, uHTS, GFP/RFP fluorescence ratio, strain VP596; C. elegans VP596 Pgst-4::GFP/RFP ratio, 24 h; inhibition, % at 21.8 µM; 360,000 tested, 0.49% active; AID 624304, 2012;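 active = interference check ratio from 0.5 to 1.5 plus GFP to RFP signal ratio inhibition reaching or exceeding a fixed threshold, cut at about 30% in these data, passing the limit was not always enough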
Platelet DG rel: inhibitors of platelet dense granule secretion, primary screen, cell-based, MLPCN, human platelets | inhibition, %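 (compounds screened at 7.5 µM in platelet-rich plasma)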 | human platelet-rich plasma, SFLLRN dense granule ATP release, luminescence | 300,000 tested, 0.22% active | AID 1663, 2009;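 active = mean replicate score, as percent of positive control, at or above 50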
VLA-4 inh: inhibition in human VLA-4 binding assay, primary screen, VLA-4 allosteric modulator project, MLPCN library, flow cytometry, VLA-4 expressing cells; Integrin alpha-4 (Homo sapiens), P13612; ligand binding flow cytometry; inhibition, % (about 7 µM as worked out from the volumes in the protocol); 330,000 tested, 0.2% active; AID 2557, 2010; in the data active = inhibition above about 50%
Target sequence (P13612 whole entry, looked up): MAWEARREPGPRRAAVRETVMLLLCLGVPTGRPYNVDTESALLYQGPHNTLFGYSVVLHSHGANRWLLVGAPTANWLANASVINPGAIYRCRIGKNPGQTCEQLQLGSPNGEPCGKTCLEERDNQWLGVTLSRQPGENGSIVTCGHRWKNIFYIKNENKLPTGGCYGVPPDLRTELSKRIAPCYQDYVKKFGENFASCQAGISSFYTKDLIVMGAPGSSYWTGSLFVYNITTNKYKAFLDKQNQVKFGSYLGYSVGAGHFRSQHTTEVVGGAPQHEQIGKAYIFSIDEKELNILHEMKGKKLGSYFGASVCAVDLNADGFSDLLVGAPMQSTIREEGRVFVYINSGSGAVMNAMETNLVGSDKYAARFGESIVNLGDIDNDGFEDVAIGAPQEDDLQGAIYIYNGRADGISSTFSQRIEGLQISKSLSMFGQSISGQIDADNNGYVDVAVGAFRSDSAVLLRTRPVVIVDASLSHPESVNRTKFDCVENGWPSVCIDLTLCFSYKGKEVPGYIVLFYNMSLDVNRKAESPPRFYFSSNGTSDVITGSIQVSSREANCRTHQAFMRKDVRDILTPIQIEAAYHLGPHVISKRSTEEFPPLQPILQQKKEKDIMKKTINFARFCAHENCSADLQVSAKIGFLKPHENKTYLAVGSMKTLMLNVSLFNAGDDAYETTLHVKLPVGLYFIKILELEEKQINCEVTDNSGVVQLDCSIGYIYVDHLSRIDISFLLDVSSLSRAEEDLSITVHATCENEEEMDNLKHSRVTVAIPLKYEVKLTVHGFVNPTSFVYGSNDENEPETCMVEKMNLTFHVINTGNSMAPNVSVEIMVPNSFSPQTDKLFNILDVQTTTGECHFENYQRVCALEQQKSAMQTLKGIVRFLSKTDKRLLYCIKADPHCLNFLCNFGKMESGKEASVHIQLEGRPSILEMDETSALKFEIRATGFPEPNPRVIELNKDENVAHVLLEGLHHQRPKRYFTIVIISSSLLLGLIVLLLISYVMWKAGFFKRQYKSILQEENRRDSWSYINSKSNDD
VLA-4 mod pick: retest of VLA-4 allosteric modulators, confirmation, cell-based, cherry-picked plates, U937, HUTS-21 LIBS antibody | shares compounds with VLA-4 inh | U937 cells, HUTS-21 LIBS mAb binding, flow cytometry; LDV ligand present at threefold Kd | inhibition, % at 6.7 µM | 1,300 tested, 2% active | AID 2813, 2010; in the data active = inhibition above about 40%
Hits are given with their value; i = inactive; nt = no result shown.

SMILES	CR mimetic SO	ABCB6 inh 2	SKN-1 block	Platelet DG rel	VLA-4 inh	VLA-4 mod pick
COC(=O)C1CN(C#N)N(c2ccc(Cl)cc2)C12c1ccccc1-c1ccccc12 (configuration not stated)	i	i	i	nt	62	53
CCCCn1c(O)c(C(C)=NCCc2c[nH]c3ccccc23)c(=O)[nH]c1=O	i	i	i	i	i	nt
C[C@]12CC[C@H](O)C[C@H]1CC[C@@H]1[C@@H]2C[C@@H](O)[C@]2(C)[C@@H](C3=CC(=O)OC3)CC[C@]12O	i	i	i	nt	51	i
CC(C)(C)n1nnnc1C(CCc1ccccc1)N1CCC2(CC1)C(=O)NCN2c1ccccc1 (configuration not stated)	nt	i	i	nt	nt	nt
COc1ccc(-n2c(CN3CCOCC3)nc3ccccc3c2=O)c(OC)c1	i	i	i	i	i	nt
CC(=O)Nc1ccccc1C(=O)OCc1cccc(F)c1	i	i	i	i	56	nt
C=C(C=O)CC1CC(O)[C@]2(C)OC3C[C@@H]4OC5C[C@]6(C)O[C@]7(C)CCC8OC9C[C@]%10(C)OC(/C(C)=C\CO)C(O)CC%10OC9CC(C)C8OC7CC6O[C@]5(C)C/C=C\C4OC3CC2O1 (some centres not stated)	i	i	i	nt	i	nt
CCC(CO)(C(=O)OC1CC2CCC(C1)N2C)c1ccccc1 (configuration not stated)	i	i	i	i	i	nt
CC(=O)Nc1ccccc1C(=O)OCc1ccc(C(=O)c2ccccc2)cc1	i	i	i	i	nt	nt
COc1cc(C(=O)OC2C[C@H]3CC[C@@H](C2)N3C)ccc1O (some centres not stated)	i	i	i	i	i	i
COc1ccc(-c2ccc3c(c2)CN(C(=O)NC2CCCCC2)Cc2cnnn2-3)cc1	nt	i	i	nt	nt	nt
O=C(/C=C/c1c[nH]c2ccccc12)c1c(O)n(CCc2ccccc2)c(=O)[nH]c1=O	i	i	40	i	i	nt
COc1cccc(-c2sc3ccccc3c2-c2ccc(OCCN3CCOCC3)cc2)c1	i	i	i	nt	i	i
CC1=CC(C)CC(C)OC(=O)CC(c2ccc(O)cc2)NC(=O)C(Cc2c(Br)[nH]c3ccccc23)N(C)C(=O)C(C)NC(=O)C(C)C1 (configuration not stated)	nt	i	i	nt	nt	nt
CCOC(=O)[C@]12Cc3cc(C)ccc3[C@H]1N(C1CCCCC1)C(=O)c1ccccc12	nt	i	i	nt	nt	nt
COc1cc(N2CCOCC2)ccc1/C=C1\C(=O)NC(=O)N(Cc2cccs2)C1=O	i	i	i	i	i	nt
COC(=O)CC1=C(C(=O)OC)C2(C(=O)Nc3c(C)cccc32)C(C#N)=C(N)O1 (configuration not stated)	i	i	i	i	107	i
O=c1[nH]c(O)c(N=Nc2cc([N+](=O)[O-])ccc2O)c(=O)[nH]1	i	i	50	i	i	nt
CC1(C)C(C(=O)N2CCN(c3ccc(Cl)cc3)CC2)C1(C)C	i	i	i	i	i	nt
Cc1ccsc1/C=C1\C(=O)NC(=S)N(C)C1=O	i	i	40	i	i	i
O=C1NCN(c2ccccc2)C12CCN(C(c1cccc3ccccc13)c1nnnn1C1CCCCC1)CC2 (configuration not stated)	nt	i	i	nt	nt	nt
NC(=O)c1ccc(N=Nc2c(O)[nH]c(=O)[nH]c2=O)cc1	i	nt	nt	i	i	nt
C[N+]1(C)C2CCC1CC(OC(=O)c1ccco1)C2 (configuration not stated)	i	i	i	i	i	nt
C[C@@H]1CN([C@H](C)CO)C(=O)c2c(c3ccccc3n2C)-c2ccccc2CO[C@H]1CN(C)Cc1ccc2c(c1)OCCN2C	nt	i	i	nt	nt	nt
CCN1C(=O)/C(=C/c2ccc3c(c2)CCN3CCCCl)C(=O)NC1=S	i	i	i	i	i	nt
SMILES	CR mimetic SO	ABCB6 inh 2	SKN-1 block	Platelet DG rel	VLA-4 inh	VLA-4 mod pick
CN1C(=O)/C(=C/c2ccc(Cl)s2)C(=O)NC1=S	i	i	i	i	i	nt
C=C(C=O)C[C@@H]1C[C@H](O)C2OC3C[C@]4(C)OC5/C=C\CC6OC7C(CC=CCC6OC5CCCC4OC3CC2O1)OC1CC2OC3CC(=O)OC3C[C@@H](C)C[C@@]2(C)OC1C[C@@H]7C (some centres not stated)	i	nt	nt	i	60	67
CC12Nc3ccccc3C(=O)N1Cc1cnnn1-c1ccccc12 (configuration not stated)	nt	i	i	nt	nt	nt
COc1cccc(C(c2nnnn2C2CCCCC2)N2CCC3(CC2)C(=O)NCN3c2ccccc2)c1OC (configuration not stated)	nt	i	i	nt	nt	nt
CN(C)c1ccc(C(=O)c2ccc(N(C)C)cc2)cc1	i	i	42	i	i	nt
CC(C)C[C@H]1COc2cc(N3CCN(C)CC3)ccc2S(=O)(=O)N1	nt	i	i	nt	nt	nt
Fc1cccc(-c2ccc3c(c2)CN(c2cccc(Cl)c2)Cc2cnnn2-3)c1	nt	i	i	nt	nt	nt
Cc1nnc2ccc(-c3cccc(C(F)(F)F)c3)nn12	i	i	i	i	63	i
O=C(OC1CC2CCC(N2)C1C(=O)O)c1ccccc1 (configuration not stated)	i	i	i	nt	i	i
O=C1NC(=S)N(C2CC2)C(=O)/C1=C/c1ccc2c(c1)CCN2CCCCl	i	i	41	i	i	nt
CN1CCN(CCC(=O)OC2CC3CCC(C2)N3C)CC1 (configuration not stated)	i	i	i	i	i	nt
O=C(Nc1ccc(Cl)c(Cl)c1)c1ccco1	i	i	42	i	i	nt
COc1ccc(C(=O)OC2CC3CCC(C2)[N+]3(C)[O-])cc1OC (configuration not stated)	i	i	i	i	i	i
COc1cc(C(=O)OC2C[C@H]3CC[C@@H](C2)N3)ccc1O (some centres not stated)	i	i	i	i	i	i
NC(=O)Cn1cc(C(=O)c2ccccc2)c2ccccc21	i	i	i	i	i	i
COc1cc(N2CCOCC2)ccc1/C=C1\C(=O)NC(=O)N(Cc2ccc3c(c2)OCO3)C1=O	i	i	41	i	i	nt
CSc1ccc(NC(=O)C2(C)CCN2C(=O)C2(c3ccccc3)CC2)cc1 (configuration not stated)	nt	i	i	nt	nt	nt
CN1C2CCC1CC(OC(=O)c1cc(Cl)cc(Cl)c1)C2 (configuration not stated)	i	nt	i	i	93	i
CC1(C)C[C@H]2C=C(C=O)[C@]3(C=O)C[C@]3(C)[C@H]2C1	i	i	i	i	65	48

Compound activity from PubChem.
